This note sets out measurements from PubChem BioAssay (Tox21).

A number with no mark means an inactive call. Results filed as inconclusive are left out. The source made the active and inactive calls. The call rests on the fitted dose curve; in most records, active means well fitted curve in the direction sought with a large enough effect in the repeat runs; inconclusive means weak or mixed curves; inactive means no such curve, though single readings can be large; an effect the other way counts as inactive or inconclusive.

Experiment [1] is described as follows: qHTS RealTime-Glo MT Cell Viability Assay in HEK293 cells - 0 hour (AID 1224880). Further: top concentration of the series differs between compounds; nearly all actives have a fitted effect of over 45% in size. An outline of the steps: (§1)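 Tox21 screen in HEK293 using RealTime-Glo MT chemistry, with cells and reagent co-dispensed. Luminescence proportional to viable cell number was captured at intervals during 40 h compound exposure at 37 C.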
Background: In qHTS, concentration-response curves come from the screen itself.

A short description of experiment [2]: A CellTox Green Cytotoxicity Assay to monitor cytotoxicity in HEK293 cells - 32 hour (AID 1224881). Further: nearly all actives have a fitted effect of over 40% in size. An outline of the steps: (§2)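 Seeding of HEK293 cells together with cytotoxicity dye preceded a 5 h incubation at 37 C/5% CO2. Test compounds in DMSO were then added and fluorescence monitored across 40 h.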
Experiment [3] is described as follows: A CellTox Green Cytotoxicity Assay to monitor cytotoxicity in HepG2 cells - 0 hour (AID 1224882). Further: nearly all actives have a fitted effect of over 35% in size. The gist of the method:
(§3)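 Nonlytic assay: viable cells exclude the dye, so fluorescence scales with cell death. HepG2 at 600 cells/well, compounds added after 5 h, signal read across 40 h.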

The nature of experiment [4]: qHTS RealTime-Glo MT Cell Viability Assay in HepG2 cells - 16 hour (AID 1224885). Further: nearly all actives have a fitted effect of over 50% in size. An outline of the steps: (§4)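 Real-time, nonlytic viability: 600 HepG2 cells/well mixed with NanoLuc enzyme plus prosubstrate; 5 h settle, compound (DMSO) added by pintool; luminescence monitored over 40 h at 37 C.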
Experiment [5] is described as follows: qHTS RealTime-Glo MT Cell Viability Assay in HEK293 cells - 24 hour (AID 1224886). Further: top concentration of the series differs between compounds; nearly all actives have a fitted effect of over 50% in size. An outline of the steps:
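Cells + reagent dispensed (600 cells/well, HEK293) → 5 h at 37 C/5% CO2 → 23 nL compound in DMSO pinned → 40 h at 37 C → luminescence read at 0, 8, 16, 24, 32, 40 h.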

Experiment [6] can be described thus: qHTS RealTime-Glo MT Cell Viability Assay in HEK293 cells - 8 hour (AID 1224887). Further: nearly all actives have a fitted effect of over 50% in size. Further: potency means the concentration at half of the fitted maximal effect. On activity change, negative = cytotoxicity: top concentration of the series differs between compounds. An outline of the steps: as §1
Experiment [7] in a line: A CellTox Green Cytotoxicity Assay to monitor cytotoxicity in HEK293 cells - 16 hour (AID 1224888). Further: nearly all actives have a fitted effect of over 35% in size. An outline of the steps: as §2
Experiment [8] in a line: qHTS RealTime-Glo MT Cell Viability Assay in HepG2 cells - 0 hour (AID 1224889). Further: nearly all actives have a fitted effect of over 50% in size. An outline of the steps: as §4
Experiment [9] can be described thus: A CellTox Green Cytotoxicity Assay to monitor cytotoxicity in HepG2 cells - 32 hour (AID 1224883). Further: nearly all actives have a fitted effect of over 50% in size. The gist of the method: as §3
The nature of experiment [10]: A CellTox Green Cytotoxicity Assay to monitor cytotoxicity in HEK293 cells - 8 hour (AID 1224884). Further: nearly all actives have a fitted effect of over 35% in size. The gist of the method:
as §2
On the % scale 0 is the no-effect control and ±100 the full control effect.

Regarding `CC(C)CC(C)CC(C)CC(C)COC(=O)c1ccccc1C(=O)OCC(C)CC(C)CC(C)CC(C)C` (stereo unspecified), the Potency entry in experiment [1], in [2], in experiment [5], in experiment [6] and in experiment [8] was “inactive” throughout. Further, the molecule was called inactive in [3], in experiment [4] and in [7].

For `O=C1c2ccccc2C(=O)C1c1ccccc1`, the Potency entry in experiment [1], in experiment [2], in experiment [9], in experiment [10], in experiment [5] and in [6] was “inactive” each time. In addition, the Potency entry in [8] is “inactive”. The result in experiment [4] and in experiment [7] was inactive.

Regarding `CCCCN`, the Potency entry in experiment [1], in [2], in experiment [9], in [10], in experiment [5] and in [6] was “inactive” throughout. Also, the Potency result in [8] was “inactive”. Moreover, the molecule was classed as inactive in experiment [4] and in experiment [7].

As to `CC(=O)NCc1c(I)c(NC(C)=O)c(I)c(C(=O)O)c1I`, the Potency entry in experiment [1], in experiment [2], in [10], in experiment [5] and in experiment [8] was “inactive” throughout. In addition, the molecule was classed as inactive in experiment [4] and in experiment [7].

Consider `CCOCCOC(=O)/C=C/c1ccc(OC)cc1`, for which the Potency entry in [1], in experiment [9], in experiment [10], in [5] and in [6] was “inactive” in each case. Also, the molecule was called inactive in experiment [3], in experiment [4] and in experiment [7].

On to `CN(CCOc1ccc(NS(C)(=O)=O)cc1)CCc1ccc(NS(C)(=O)=O)cc1`, for which the Potency entry in experiment [1], in experiment [2], in experiment [9], in [5], in experiment [6] and in [8] was “inactive” in each case. Further, the molecule was classed as inactive in experiment [4] and in experiment [7].

In the case of `CC/C=C\CC1=C(C)CCC1=O`, the Potency entry in experiment [1], in [2], in experiment [9], in experiment [5], in experiment [6] and in experiment [8] was “inactive” each time. In addition, the molecule was classed as inactive in experiment [4] and in experiment [7].

On to `CCCCCCCCC1CCC(=O)O1` (stereo unspecified), for which the Potency result in [1], in [2], in [10], in [5], in [6] and in experiment [8] was “inactive” throughout. In addition, the molecule was called inactive in [4] and in experiment [7].

For `Brc1ccc(-c2ccccc2)cc1`, the Potency result in [1], in [2], in experiment [9], in [10], in [5] and in [6] was “inactive” each time. Also, in [8], the Potency entry is “inactive”. Further, the molecule was classed as inactive in experiment [4] and in experiment [7].

Regarding `CC(CN)CC(C)(C)CCN` (stereo unspecified), the Potency result in experiment [1], in [2], in [10], in experiment [5], in experiment [6] and in [8] was “inactive” in each case. In addition, the result in experiment [4] and in experiment [7] was inactive.

Take `COc1ccc2c(c1OC)C(=O)O[C@@H]2[C@H]1c2c(cc3c(c2OC)OCO3)CCN1C`: the Potency result in [1], in experiment [2], in [10], in experiment [6] and in experiment [8] was “inactive” throughout. Also, the call in experiment [3], in experiment [4] and in [7] was inactive.

On to `CC(=C(CCOC(=O)C(C)C)SSC(CCOC(=O)C(C)C)=C(C)N(C=O)Cc1cnc(C)nc1N)N(C=O)Cc1cnc(C)nc1N`, for which the Potency entry in [1], in experiment [2], in experiment [5] and in [6] was “inactive” throughout. Besides, the result in experiment [4] and in experiment [7] was inactive.

For `COc1ccc(C2CNC(=O)C2)cc1OC1CCCC1` (stereo unspecified), the Potency result in [1], in experiment [2], in experiment [5], in experiment [6] and in experiment [8] was “inactive” throughout. Moreover, the result in experiment [3], in experiment [4] and in experiment [7] was inactive.

Consider `C#CC(C)N(C)C(=O)Nc1ccc(Cl)cc1` (stereo unspecified), for which the Potency entry in experiment [1], in experiment [2], in [10] and in [8] was “inactive” each time. In addition, the outcome in experiment [3], in [4] and in [7] was inactive.

Turning to `C[C@H](N)[C@H](O)c1cccc(O)c1`, the Potency entry in experiment [1], in [2], in [9], in [10] and in experiment [5] was “inactive” throughout. In addition, the molecule was classed as inactive in experiment [4] and in [7].

Take `CC[C@H](C)C(=O)O[C@H]1C[C@H](O)C=C2C=C[C@H](C)[C@H](CC[C@@H](O)C[C@@H](O)CC(=O)O)[C@H]21`: the Potency entry in experiment [1], in experiment [2], in experiment [9], in experiment [10], in [5] and in [6] was “inactive” throughout. Moreover, the Potency entry in experiment [8] was “inactive”. For the same molecule, the result in experiment [4] and in [7] was inactive.

As to `Nc1ccc([N+](=O)[O-])c(N)c1`, the Potency result in [1], in experiment [2], in experiment [9], in experiment [10], in experiment [5] and in experiment [6] was “inactive” each time. In addition, the Potency entry in experiment [8] is “inactive”. In addition, the outcome in experiment [4] and in experiment [7] was inactive.

Consider `NCCN1CCOCC1`, for which the Potency entry in [1], in experiment [2], in experiment [5], in [6] and in experiment [8] was “inactive” in each case. Also, the molecule was called inactive in experiment [3], in experiment [4] and in experiment [7].

As for `CC(CO)c1ccccc1` (stereo unspecified), the Potency result in experiment [1], in [2], in experiment [9], in experiment [10], in [5] and in experiment [6] was “inactive” each time. Further, in experiment [8], the Potency result was “inactive”. In addition, the call in experiment [4] and in experiment [7] was inactive.

In the case of `CCCC(=O)C(C)=O`, the Potency result in experiment [1], in [2], in [5], in [6] and in experiment [8] was “inactive” each time. In addition, the outcome in [3], in experiment [4] and in [7] was inactive.

As to `CCOc1cc(NC(C)=O)ccc1C(=O)OC`, the Potency result in experiment [1], in [2], in [9], in experiment [10], in experiment [5] and in experiment [8] was “inactive” throughout. Besides, the outcome in experiment [4] and in experiment [7] was inactive.

`NCCS`: the Potency entry in experiment [1], in experiment [9], in [10], in experiment [5], in [6] and in experiment [8] was “inactive” each time. Besides, the result in experiment [3], in experiment [4] and in experiment [7] was inactive.

Consider `Nc1cccc(O)c1`, for which the Potency entry in experiment [1], in experiment [2], in experiment [10], in experiment [5], in experiment [6] and in [8] was “inactive” throughout. The result in experiment [4] and in experiment [7] was inactive.

Regarding `CC(C)(C)c1n[nH]c(=S)n(N)c1=O`, the Potency entry in experiment [1], in experiment [2], in experiment [5] and in [6] was “inactive” each time. Moreover, the molecule was called inactive in [3], in [4] and in [7].

As to `Cc1nc2n(c(=O)c1CCN1CCC(c3noc4cc(F)ccc34)CC1)CCC[C@H]2O`, the activity change, negative = cytotoxicity in [1] is 7.51% [at 15.8 µM]; in experiment [8], 2.14% [at 15.8 µM]. The cytotoxicity increase is 6.5% [at 15.8 µM] in experiment [2], 2.66% [at 15.8 µM] in experiment [9] and 2.15% [at 15.8 µM] in [10]. Moreover, the activity change, negative = cytotoxic in experiment [4] is -0.162% [at 15.8 µM]. In addition, in experiment [6], the Potency is 3.69 µM (active). The activity change in experiment [7] was 1.32% [at 15.8 µM].
